# In PubChem BioAssay AID1851 (National Center for Advancing Translational Sciences (NCATS), 2009):
# Hit rate of the full screen: of about 16,000 compounds, about 2,600 (16%) were called active. About 20% were inconclusive and are not listed. Calls follow the shape of the dose curve; as a rule, active = well fitted curve in the direction sought with a large enough effect; inconclusive = small, poorly fitted or top-dose-only effect, or effect the other way; inactive = no such curve, though single readings can be large or run the other way. Not all results are given here.
# Target: Cytochrome P450 2D6 (Homo sapiens) (UniProt P10635)
# Sequence (P10635 whole entry, looked up): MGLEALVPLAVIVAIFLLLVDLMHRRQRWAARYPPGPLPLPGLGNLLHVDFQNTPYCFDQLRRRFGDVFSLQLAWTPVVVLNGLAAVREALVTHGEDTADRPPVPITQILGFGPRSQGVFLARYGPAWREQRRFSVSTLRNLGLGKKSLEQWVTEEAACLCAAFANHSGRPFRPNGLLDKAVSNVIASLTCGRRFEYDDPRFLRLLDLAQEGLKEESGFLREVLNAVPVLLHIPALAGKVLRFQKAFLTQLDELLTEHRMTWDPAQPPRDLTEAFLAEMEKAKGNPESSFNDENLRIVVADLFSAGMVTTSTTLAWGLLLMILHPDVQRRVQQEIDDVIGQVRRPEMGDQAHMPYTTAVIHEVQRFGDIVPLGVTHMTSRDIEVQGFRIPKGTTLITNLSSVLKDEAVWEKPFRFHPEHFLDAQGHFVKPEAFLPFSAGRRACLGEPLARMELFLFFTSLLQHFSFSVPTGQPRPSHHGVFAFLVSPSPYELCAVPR
# Assay: Cytochrome panel assay with activity outcomes
# Settings: recombinant CYP, pro-luciferin dealkylation, luminescence, p450-cyp2d6; series mostly up to 57.1 µM; activity, negative = inhibition: at the top concentration
# % is scaled to controls: 0 for no effect and ±100 for the full control effect.
SMILES,"activity, negative = inhibition",AC50
COc1cccc(Cn2c(=O)c(-c3cn(C)c4ccccc34)nc3cnc(OC)nc32)c1,-6.37% (inactive),–
C/C(=N/NC(=O)c1cccs1)c1ccc(NC(=O)COc2ccc(Cl)cc2Cl)cc1,-12% (inactive),–
CC(C)c1cc(C(F)(F)F)nc(NNc2nc(C(C)C)cc(C(F)(F)F)n2)n1,–,0.126 µM (active)
Cc1ccccc1-c1nccc(-n2ccnc2)n1,–,10 µM (active)
COc1ccc(CCNc2cc(-c3ccccc3)nc3ncnn23)cc1,-25.9% (inactive),–
O=C(c1ccc2c(=O)n(CC3CCCO3)c(=S)[nH]c2c1)N1CCN(c2ccccc2)CC1 (stereo not drawn),-17.4% (inactive),–
CCOC(=O)N1CCN(S(=O)(=O)Cc2ccccc2)CC1,-6.68% (inactive),–
COc1ccc(C(=O)N2CC3(CC(c4cccc([N+](=O)[O-])c4)=NO3)C[C@H]2C(=O)NCC(N)=O)cc1 (stereo partly drawn),-16.3% (inactive),–
Cc1ccc(CCN2CC(C(=O)NCCN3CCOCC3)CC2=O)cc1 (stereo not drawn),-2.21% (inactive),–
Cc1cc(OCCn2cc(/C(N)=N/O)c3ccccc32)ccc1Cl,–,3.98 µM (active)
CC(NC(=O)c1ccc(Cl)cc1)c1nnc(SCc2ccc([N+](=O)[O-])cc2)n1C (stereo not drawn),-14.9% (inactive),–
O=c1[nH]c2cc([N+](=O)[O-])c([N+](=O)[O-])cc2[nH]c1=O,-3.93% (inactive),–
CC(=O)Nc1ccc(Nc2ncc([N+](=O)[O-])c(Nc3ccc(NC(C)=O)cc3)n2)cc1,-4.74% (inactive),–
CN(C)C(=O)c1ccc(-c2nccc(NCc3cccnc3)n2)cc1,-5.03% (inactive),–
Cc1cccc(OCCn2c(-c3ccco3)nc3ccccc32)c1,–,5.01 µM (active)
COc1ccc(CCNc2nc(-c3cccnc3)cs2)cc1OC,–,7.08 µM (active)
Cc1ccc2cc(C(=O)O)c(C)nc2c1,14.1% (inactive),–
O=c1c(-c2ccc(Cl)cc2)nc2cnc(N3CCNCC3)nc2n1Cc1ccc(F)cc1,-15.4% (inactive),–
CC(C)OC(=O)CN1CCN(C2c3ccccc3-c3ccccc32)CC1,–,0.251 µM (active)
CC(Oc1ccc(O)cc1)(P(=O)(O)O)P(=O)(O)O,13.1% (inactive),–
CN=C(N)/N=C(\N)Nc1cc2ccccc2c2ccccc12,–,1.58 µM (active)
Cc1cc(Cl)ccc1OCC(=O)NCc1ccncc1,–,2.82 µM (active)
O=c1nc(N2CCOCC2)ccn1-c1nc(-c2ccccc2)oc1-c1ccccc1,-8.85% (inactive),–
O=c1ccc(NS(=O)(=O)c2ccc(Cl)cc2)cn1Cc1ccc(Cl)c(Cl)c1,–,7.94 µM (active)
O=C(Cc1cccc2ccccc12)N/N=C/c1ccc(Sc2nc3ccccc3s2)o1,0.203% (inactive),–
Cc1ccc(C)c(NC(=O)Cn2nnc(C(=O)NCc3cccs3)c2N)c1,-4.92% (inactive),–
CCOc1ccc(NC(=S)N(Cc2ccc(N(C)C)cc2)Cc2ccco2)cc1,–,8.91 µM (active)

SMILES,"activity, negative = inhibition",AC50
CN1CC[C@@]2(CCCN(C(=O)c3cccc(F)c3)C2)C1,-10.5% (inactive),–
O=C1c2ccccc2C(=O)N1CC(=O)N1c2ccccc2CCc2ccccc21,-0.19% (inactive),–
COC(=O)[C@@]1(Cc2ccc(F)cc2)[C@H]2c3cc(C(=O)N4CCCC4)n(Cc4ccc(Cl)c(C(F)(F)F)c4)c3C[C@H]2CN1C(=O)c1ccccc1,5.7% (inactive),–
N#C/C(=C\c1ccc(Oc2ccc(C(F)(F)F)cc2[N+](=O)[O-])cc1)c1nc2ccccc2[nH]1,-81.3% (inactive),–
CCOC(=O)C1=NOC(CNC(=O)C2=NOC(CNC(=O)c3c(-c4ccccc4Cl)noc3C)C2)C1 (stereo not drawn),-8.08% (inactive),–
N=C(N)SCc1cccc(-c2nc3ccccc3c(=O)o2)c1,6.52% [at 11.4 µM] (inactive),–
COc1ccc(-n2ccnc2SCC(=O)Nc2ccccc2)cc1,–,17.8 µM (active)
O=c1[nH]c2ccccc2c2ccccc12,6.83% (inactive),–
N#CC1(Nc2ccc(-c3ccc(NC4(C#N)CCCC4)cc3)cc2)CCCC1,8.6% [at 11.4 µM] (inactive),–
O=C(N/N=C/c1ccc(Sc2nc3ccccc3s2)c([N+](=O)[O-])c1)c1ccccn1,4.06% (inactive),–
Cc1ccc(NC(=O)/C(=C\c2cccnc2)NC(=O)c2ccco2)cc1,-15.6% (inactive),–
C[C@H](O)[C@H](O)[C@@H]1CNc2nc(N)[nH]c(=O)c2N1,2.53% (inactive),–
COC(=O)C1CCC(C)(C(=O)Nc2ccccc2)C1(C)C (stereo not drawn),-19.3% (inactive),–
O=C(c1csnn1)N1CCC2(CCN(Cc3nccs3)CC2)CC1,2.94% (inactive),–
CS(=O)(=O)Nc1cccc(-c2nc(N3CCOCC3)c3ccccc3n2)c1,-11.6% (inactive),–
COc1cc(NC(=S)NC(=O)c2c(OC)cccc2OC)ccc1NC(=O)c1cccs1,-8.39% (inactive),–
COc1ccc2oc(=O)c(C(=O)Oc3ccc(NC(C)=O)cc3)cc2c1,-14.8% (inactive),–
Cc1nc(NC(=O)c2ccccc2)sc1-c1csc(Nc2cccc(Cl)c2)n1,–,10 µM (active)
COC(=O)c1ccc(OCC2c3cc(OC)c(OC)cc3CCN2C(=O)C2CC2)cc1 (stereo not drawn),-12.4% (inactive),–
CC(C)(C)c1onc(OCP(=O)(O)O)c1C[C@@H](N)C(=O)O,-0.906% (inactive),–
CCC1(O)c2ccccc2-c2ncccc21 (stereo not drawn),6.35% (inactive),–
COC(=O)C1CSC(C(=O)OC)N1C(=O)Nc1ccccc1 (stereo not drawn),27.1% (inactive),–
C=CCNC(=O)c1onc(CSc2ccc(F)cc2)c1C(=O)O,-10.6% (inactive),–
O=C(CCOc1ccccc1)Nc1ccccc1,21.3% (inactive),–
CN(CCCNC(=O)C1CCN(S(=O)(=O)c2cccc3nsnc23)CC1)Cc1ccccc1,–,5.01 µM (active)
COc1ccc(Oc2ncc3nc(C)c(=O)n(C[C@H]4CCCO4)c3n2)cc1,-9.23% (inactive),–
